Results on three molecules are retold here after ChEMBL document CHEMBL2218924, “A broad activity screen in support of a chemogenomic map for kinase signalling research and drug discovery” (Biochem J, 2013).

Each structure is given as a SMILES string.

The target of test [1] is T1, Muscle, skeletal receptor tyrosine-protein kinase (Homo sapiens) (UniProt O15146).
T1 sequence (whole entry): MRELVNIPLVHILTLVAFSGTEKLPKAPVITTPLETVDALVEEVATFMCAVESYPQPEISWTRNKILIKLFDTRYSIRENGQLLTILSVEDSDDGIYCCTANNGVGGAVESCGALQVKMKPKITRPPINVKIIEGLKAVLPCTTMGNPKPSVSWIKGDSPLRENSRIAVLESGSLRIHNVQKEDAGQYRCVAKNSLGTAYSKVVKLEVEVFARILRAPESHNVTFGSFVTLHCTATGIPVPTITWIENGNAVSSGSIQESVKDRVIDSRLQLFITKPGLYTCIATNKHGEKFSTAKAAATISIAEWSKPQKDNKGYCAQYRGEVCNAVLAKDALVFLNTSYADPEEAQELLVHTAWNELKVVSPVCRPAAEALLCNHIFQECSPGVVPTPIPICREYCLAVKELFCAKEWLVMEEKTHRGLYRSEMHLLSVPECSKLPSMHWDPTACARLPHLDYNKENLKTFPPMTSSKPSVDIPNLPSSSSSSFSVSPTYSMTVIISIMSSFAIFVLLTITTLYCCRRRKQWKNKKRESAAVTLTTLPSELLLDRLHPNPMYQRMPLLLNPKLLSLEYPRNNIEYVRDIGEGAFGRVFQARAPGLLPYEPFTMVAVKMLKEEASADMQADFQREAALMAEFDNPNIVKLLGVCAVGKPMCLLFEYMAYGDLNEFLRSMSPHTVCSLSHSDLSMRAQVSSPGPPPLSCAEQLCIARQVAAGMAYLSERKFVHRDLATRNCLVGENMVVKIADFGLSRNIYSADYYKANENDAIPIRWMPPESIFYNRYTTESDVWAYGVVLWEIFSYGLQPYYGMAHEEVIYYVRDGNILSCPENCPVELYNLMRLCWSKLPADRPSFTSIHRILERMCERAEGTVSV
To be noted: at 1 µM.

Test [2] addresses T1, Muscle, skeletal receptor tyrosine-protein kinase (Homo sapiens). To be noted: at 10 µM.
The target of test [3] is T2, Serine/threonine-protein kinase Nek11 (Homo sapiens) (UniProt Q8NG66).
T2 sequence (whole entry): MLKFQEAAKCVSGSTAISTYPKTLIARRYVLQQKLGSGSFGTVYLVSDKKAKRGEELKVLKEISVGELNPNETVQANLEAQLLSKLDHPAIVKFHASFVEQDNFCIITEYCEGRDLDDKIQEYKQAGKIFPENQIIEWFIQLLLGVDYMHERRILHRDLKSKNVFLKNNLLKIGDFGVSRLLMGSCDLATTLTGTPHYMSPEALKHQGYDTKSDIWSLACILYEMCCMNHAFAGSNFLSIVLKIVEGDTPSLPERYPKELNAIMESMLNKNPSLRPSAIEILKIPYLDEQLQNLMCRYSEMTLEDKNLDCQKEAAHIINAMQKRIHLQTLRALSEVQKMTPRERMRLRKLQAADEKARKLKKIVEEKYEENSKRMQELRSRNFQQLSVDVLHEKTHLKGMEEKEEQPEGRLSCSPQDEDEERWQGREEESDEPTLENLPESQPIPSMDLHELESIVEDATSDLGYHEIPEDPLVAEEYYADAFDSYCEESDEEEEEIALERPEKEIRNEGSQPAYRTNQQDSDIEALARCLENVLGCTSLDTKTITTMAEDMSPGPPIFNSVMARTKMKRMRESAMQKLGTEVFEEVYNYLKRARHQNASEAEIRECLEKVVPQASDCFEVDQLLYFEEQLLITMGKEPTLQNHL
To be noted: at 1 µM.

In test [4] the target is T2, Serine/threonine-protein kinase Nek11 (Homo sapiens). To be noted: at 10 µM.
The target of test [5] is T3, Serine/threonine-protein kinase Nek2 (Homo sapiens) (UniProt P51955).
T3 sequence (whole entry): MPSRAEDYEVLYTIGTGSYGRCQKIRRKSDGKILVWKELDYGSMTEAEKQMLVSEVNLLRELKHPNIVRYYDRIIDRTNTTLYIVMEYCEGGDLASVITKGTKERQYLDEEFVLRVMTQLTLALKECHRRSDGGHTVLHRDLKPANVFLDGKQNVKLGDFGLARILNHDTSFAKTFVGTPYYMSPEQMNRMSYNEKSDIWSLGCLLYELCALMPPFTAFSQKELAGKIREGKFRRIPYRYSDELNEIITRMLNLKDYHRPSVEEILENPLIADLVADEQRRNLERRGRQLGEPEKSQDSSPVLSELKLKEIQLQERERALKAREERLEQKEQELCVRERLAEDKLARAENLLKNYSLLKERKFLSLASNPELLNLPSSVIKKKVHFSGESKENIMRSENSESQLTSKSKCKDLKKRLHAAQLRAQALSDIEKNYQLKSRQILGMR
Conditions: at 1 µM.

Test [6] addresses T3, Serine/threonine-protein kinase Nek2 (Homo sapiens). Conditions: at 10 µM.
In test [7] the target is T4, Serine/threonine-protein kinase Nek3 (Homo sapiens) (UniProt P51956).
T4 sequence (whole entry): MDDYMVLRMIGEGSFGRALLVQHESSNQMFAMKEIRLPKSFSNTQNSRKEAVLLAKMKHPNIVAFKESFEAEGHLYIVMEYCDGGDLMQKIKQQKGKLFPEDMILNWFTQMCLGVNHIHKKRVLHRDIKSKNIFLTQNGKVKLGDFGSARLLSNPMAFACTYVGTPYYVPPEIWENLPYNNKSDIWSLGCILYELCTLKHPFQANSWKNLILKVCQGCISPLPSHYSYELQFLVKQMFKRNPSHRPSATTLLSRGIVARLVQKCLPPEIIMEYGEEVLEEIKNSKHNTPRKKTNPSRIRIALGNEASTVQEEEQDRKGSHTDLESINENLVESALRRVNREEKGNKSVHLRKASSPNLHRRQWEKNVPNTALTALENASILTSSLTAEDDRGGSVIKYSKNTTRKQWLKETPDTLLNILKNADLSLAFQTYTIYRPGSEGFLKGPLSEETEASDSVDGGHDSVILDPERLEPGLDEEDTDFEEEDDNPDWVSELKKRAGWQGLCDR
Conditions: at 1 µM.

For test [8], the target named is T4, Serine/threonine-protein kinase Nek3 (Homo sapiens). To be noted: at 10 µM.
Test [9] concerns the target Serine/threonine-protein kinase tousled-like 2 (Homo sapiens) (UniProt Q86UE8). Conditions: at 1 µM.
Test [10] shares this target. Conditions: at 10 µM.
Test [11] deals with T5, Testis-specific serine/threonine-protein kinase 1 (Homo sapiens) (UniProt Q9BXA7).
T5 sequence (whole entry): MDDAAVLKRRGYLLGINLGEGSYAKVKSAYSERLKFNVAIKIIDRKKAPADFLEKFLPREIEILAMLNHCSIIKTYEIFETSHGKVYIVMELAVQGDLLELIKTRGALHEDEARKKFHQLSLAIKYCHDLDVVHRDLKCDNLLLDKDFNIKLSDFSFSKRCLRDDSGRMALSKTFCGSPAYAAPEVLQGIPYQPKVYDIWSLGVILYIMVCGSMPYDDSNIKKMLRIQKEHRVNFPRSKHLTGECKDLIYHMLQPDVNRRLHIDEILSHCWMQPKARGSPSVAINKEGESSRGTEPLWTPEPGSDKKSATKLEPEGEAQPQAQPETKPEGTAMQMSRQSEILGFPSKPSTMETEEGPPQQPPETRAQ
Conditions: at 1 µM.

The target in test [12] is T5, Testis-specific serine/threonine-protein kinase 1 (Homo sapiens). To be noted: at 10 µM.
In test [13] the target is T6, Testis-specific serine/threonine-protein kinase 2 (Homo sapiens) (UniProt Q96PF2).
T6 sequence (whole entry): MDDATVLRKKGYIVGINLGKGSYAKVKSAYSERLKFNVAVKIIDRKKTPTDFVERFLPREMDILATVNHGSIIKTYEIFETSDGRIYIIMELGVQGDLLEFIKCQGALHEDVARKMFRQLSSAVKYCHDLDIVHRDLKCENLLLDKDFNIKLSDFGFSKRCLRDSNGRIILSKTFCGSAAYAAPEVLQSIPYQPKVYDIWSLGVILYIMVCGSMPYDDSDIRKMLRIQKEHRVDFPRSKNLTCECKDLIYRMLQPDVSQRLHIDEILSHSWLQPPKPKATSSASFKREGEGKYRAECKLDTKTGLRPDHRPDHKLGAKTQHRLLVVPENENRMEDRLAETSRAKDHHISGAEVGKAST
To be noted: at 10 µM.

In test [14] the target is T7, Tyrosine-protein kinase Tec (Homo sapiens) (UniProt P42680).
T7 sequence (whole entry): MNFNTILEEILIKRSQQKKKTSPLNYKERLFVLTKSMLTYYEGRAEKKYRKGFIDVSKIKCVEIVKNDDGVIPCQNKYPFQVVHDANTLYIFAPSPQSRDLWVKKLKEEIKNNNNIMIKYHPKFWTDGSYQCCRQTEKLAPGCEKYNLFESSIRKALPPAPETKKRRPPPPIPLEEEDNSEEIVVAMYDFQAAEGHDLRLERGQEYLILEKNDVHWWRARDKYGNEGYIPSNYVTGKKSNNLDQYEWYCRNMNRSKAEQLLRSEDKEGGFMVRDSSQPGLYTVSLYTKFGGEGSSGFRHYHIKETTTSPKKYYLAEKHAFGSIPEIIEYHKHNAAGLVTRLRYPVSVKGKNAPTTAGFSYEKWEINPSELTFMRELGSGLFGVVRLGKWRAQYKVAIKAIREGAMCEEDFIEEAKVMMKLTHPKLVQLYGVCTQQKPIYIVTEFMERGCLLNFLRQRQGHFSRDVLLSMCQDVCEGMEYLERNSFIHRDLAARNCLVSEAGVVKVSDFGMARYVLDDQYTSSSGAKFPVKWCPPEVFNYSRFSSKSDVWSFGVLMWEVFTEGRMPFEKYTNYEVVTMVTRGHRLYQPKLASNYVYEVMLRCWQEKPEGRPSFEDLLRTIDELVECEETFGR
Conditions: at 1 µM.

The target in test [15] is T7, Tyrosine-protein kinase Tec (Homo sapiens). Conditions: at 10 µM.
The target in test [16] is Angiopoietin-1 receptor (Homo sapiens) (UniProt Q02763). To be noted: at 1 µM.
Chain of Angiopoietin-1 receptor (Homo sapiens) (Q02763 whole entry): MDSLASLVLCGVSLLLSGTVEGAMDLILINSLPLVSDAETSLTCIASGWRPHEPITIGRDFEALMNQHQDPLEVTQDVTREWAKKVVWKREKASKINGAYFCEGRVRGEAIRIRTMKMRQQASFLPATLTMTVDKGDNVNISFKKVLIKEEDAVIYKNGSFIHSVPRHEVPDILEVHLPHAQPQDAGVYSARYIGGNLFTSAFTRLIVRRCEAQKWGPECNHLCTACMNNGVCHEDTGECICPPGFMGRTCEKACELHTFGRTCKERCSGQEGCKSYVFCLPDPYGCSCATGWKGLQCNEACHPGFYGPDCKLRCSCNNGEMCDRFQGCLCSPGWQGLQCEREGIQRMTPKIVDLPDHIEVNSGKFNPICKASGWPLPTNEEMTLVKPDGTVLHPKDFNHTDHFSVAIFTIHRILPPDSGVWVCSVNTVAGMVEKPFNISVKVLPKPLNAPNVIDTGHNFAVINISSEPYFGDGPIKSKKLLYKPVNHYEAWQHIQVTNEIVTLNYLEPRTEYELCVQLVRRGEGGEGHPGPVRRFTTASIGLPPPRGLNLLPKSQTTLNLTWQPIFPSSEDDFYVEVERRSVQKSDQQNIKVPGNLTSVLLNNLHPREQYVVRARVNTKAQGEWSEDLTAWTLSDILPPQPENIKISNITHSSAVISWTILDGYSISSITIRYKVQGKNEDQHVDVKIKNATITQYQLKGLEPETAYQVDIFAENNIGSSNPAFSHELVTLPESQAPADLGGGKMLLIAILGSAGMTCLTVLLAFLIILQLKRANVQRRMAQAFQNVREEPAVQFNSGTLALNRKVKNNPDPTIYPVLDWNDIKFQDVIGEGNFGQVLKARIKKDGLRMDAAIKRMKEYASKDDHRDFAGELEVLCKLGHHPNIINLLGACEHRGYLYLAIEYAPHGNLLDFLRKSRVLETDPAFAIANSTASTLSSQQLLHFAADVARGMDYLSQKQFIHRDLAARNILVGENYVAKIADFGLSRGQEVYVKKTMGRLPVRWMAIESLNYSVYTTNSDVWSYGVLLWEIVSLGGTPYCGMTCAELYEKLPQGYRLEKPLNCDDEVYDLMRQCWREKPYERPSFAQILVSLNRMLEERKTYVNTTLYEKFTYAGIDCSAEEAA
The target is the same in test [17]. To be noted: at 10 µM.
The target of test [18] is High affinity nerve growth factor receptor (Homo sapiens) (UniProt P04629). Conditions: at 1 µM.
Chain of High affinity nerve growth factor receptor (Homo sapiens) (P04629 33-796 limits assumed): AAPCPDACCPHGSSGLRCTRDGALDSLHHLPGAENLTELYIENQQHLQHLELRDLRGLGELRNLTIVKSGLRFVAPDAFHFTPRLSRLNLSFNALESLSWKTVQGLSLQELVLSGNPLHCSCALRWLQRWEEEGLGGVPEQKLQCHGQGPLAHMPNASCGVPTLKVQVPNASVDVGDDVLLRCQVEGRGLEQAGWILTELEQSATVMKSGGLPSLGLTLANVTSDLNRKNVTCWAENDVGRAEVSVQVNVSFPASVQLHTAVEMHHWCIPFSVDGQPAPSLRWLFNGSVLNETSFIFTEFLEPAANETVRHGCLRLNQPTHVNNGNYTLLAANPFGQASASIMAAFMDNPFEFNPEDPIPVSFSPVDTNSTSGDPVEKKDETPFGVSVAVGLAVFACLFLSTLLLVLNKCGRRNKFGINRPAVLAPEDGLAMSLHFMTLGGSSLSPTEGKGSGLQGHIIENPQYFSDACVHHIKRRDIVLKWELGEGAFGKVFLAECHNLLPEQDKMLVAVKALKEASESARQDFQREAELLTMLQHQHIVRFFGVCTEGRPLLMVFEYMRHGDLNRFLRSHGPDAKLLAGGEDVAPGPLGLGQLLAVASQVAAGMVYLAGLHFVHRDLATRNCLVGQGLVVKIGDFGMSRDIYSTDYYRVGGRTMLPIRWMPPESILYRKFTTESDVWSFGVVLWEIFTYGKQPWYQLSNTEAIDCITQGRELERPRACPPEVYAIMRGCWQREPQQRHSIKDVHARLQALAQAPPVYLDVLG
Test [19] shares this target. To be noted: at 10 µM.
In test [20] the target is BDNF/NT-3 growth factors receptor (Homo sapiens) (UniProt Q16620). To be noted: at 1 µM.
Chain of BDNF/NT-3 growth factors receptor (Homo sapiens) (Q16620 32-822 limits assumed): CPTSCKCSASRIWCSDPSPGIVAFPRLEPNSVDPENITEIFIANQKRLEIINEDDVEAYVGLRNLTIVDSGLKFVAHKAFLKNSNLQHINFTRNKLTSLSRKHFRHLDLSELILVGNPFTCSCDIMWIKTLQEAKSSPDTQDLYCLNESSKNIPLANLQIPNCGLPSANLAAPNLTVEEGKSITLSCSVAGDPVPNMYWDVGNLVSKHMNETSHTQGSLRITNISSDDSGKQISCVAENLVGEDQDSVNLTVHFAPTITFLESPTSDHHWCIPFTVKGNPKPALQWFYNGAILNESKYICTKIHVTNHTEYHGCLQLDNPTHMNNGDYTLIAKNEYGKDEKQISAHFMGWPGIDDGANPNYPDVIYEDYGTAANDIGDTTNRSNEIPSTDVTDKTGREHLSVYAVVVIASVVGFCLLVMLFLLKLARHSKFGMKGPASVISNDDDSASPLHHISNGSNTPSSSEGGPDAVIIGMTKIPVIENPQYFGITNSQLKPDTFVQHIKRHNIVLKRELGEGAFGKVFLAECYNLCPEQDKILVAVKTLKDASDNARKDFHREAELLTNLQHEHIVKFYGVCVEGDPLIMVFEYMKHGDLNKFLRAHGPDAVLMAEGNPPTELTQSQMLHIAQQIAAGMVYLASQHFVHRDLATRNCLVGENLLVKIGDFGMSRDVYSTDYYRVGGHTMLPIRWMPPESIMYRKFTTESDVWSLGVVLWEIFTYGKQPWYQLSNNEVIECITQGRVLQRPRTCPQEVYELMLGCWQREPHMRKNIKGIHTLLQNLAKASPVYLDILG

Chain of Serine/threonine-protein kinase tousled-like 2 (Homo sapiens) (Q86UE8 whole entry, looked up): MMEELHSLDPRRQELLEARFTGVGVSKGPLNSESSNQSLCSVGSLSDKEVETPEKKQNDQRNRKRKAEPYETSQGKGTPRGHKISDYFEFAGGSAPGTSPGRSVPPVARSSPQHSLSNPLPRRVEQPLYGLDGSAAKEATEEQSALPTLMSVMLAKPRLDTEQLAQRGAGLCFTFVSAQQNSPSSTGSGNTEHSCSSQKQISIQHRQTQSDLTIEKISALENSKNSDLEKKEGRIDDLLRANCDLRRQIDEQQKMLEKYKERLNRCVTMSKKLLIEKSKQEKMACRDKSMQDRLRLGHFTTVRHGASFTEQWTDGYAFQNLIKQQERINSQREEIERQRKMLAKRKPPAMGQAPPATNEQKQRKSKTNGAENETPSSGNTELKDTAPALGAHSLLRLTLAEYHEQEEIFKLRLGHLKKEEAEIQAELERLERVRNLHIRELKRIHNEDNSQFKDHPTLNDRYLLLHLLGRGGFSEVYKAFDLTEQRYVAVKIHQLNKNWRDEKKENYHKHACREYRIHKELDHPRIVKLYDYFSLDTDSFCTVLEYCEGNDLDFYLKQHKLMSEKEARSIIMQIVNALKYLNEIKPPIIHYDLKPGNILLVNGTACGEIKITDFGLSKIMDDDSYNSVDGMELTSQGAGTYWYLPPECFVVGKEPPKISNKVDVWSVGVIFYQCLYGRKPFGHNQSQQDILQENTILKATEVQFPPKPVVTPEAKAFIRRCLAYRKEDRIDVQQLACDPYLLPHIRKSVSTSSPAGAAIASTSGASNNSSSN

In general, residual activity refers to the signal under treatment as a percentage of the control signal. Regarding `O=C(Nc1cccc(Nc2nccc(Nc3cccc(C(F)(F)F)c3)n2)c1)C1CC1`, the residual activity in test [1] worked out at 88%; in test [2] it was 3%; in test [3] it was 90%; in test [4], 80%; in [5], 94%; in test [6] it was 101%. Besides, the residual activity in [7] came to 88%; in test [8], 33%; in [9], 109%; in [10] it was 93%; in test [11], 94%; in [12], 64%. In addition, the residual activity in test [13] was 78%; in test [14], 78%; in test [15], 9%; in test [16] it was 136%; in test [17], 70%; in test [18] it was 18%. For the same molecule, the residual activity in test [19] was 1%; in test [20], 44%.
As for `Cc1ccc(S(=O)(=O)/C=C/C#N)cc1`, the residual activity in test [1] amounted to 85%; in [2], 96%; in test [3], 72%; in [4] it was 81%; in test [5], 97%; in [6], 90%. Also, the residual activity in test [7] was 90%; in test [8] it was 98%; in test [9], 87%; in [10], 89%; in [11], 91%; in test [12] it was 107%. The residual activity in test [13] amounted to 91%; in test [14] it was 95%; in [15] it was 90%; in test [16], 115%; in test [17], 118%; in test [18], 105%. Moreover, the residual activity in test [19] is 92%; in [20], 117%.
With `CCOc1cc2ncnc(Nc3cccc(Br)c3)c2cc1OCC`, the residual activity came to 95% in test [1]; 70% in test [2]; 104% in test [3]; 89% in test [4]; 77% in test [5]; 93% in [6]. The residual activity in test [7] was 118%; in test [8], 88%; in test [9] it was 98%; in test [10], 95%; in [11] it was 99%; in test [12] it was 83%. Further, the residual activity stood at 67% in [13]; 74% in test [14]; 38% in [15]; 48% in test [16]; 46% in [17]; 87% in test [18]. In addition, the figures for the residual activity in [19] and in test [20] were 43% and 116%, respectively.
